A number with no mark means an inactive call. Results filed as inconclusive are left out. Active and inactive are the calls of the source. Unless noted, calls come from the whole dose curve; as a rule, active = well fitted curve in the direction sought with a large enough effect in the repeat runs; inconclusive = weak or mixed curves; inactive = no such curve, though single readings can be large; an effect the other way counts as inactive or inconclusive.

The text below walks through data of PubChem BioAssay (Tox21).

The target in test [1] is Thyrotropin receptor (Homo sapiens) (UniProt P16473). In words: qHTS assay to identify small molecule agonists of the thyroid stimulating hormone receptor (TSHR) signaling pathway (AID 1224843; calls by dose curve; note: nearly all actives have a fitted effect of over 45% in size; note: potency is the fitted concentration of half-maximal effect). A digest of the protocol:
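Agonist-mode screen: TSHR HEK293 cells received test chemicals for half an hour at room temperature, then HTRF cAMP detection reagents for one hour prior to fluorescence measurement. Each chemical ran as a 15-concentration series, triplicated.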
On the technique in general: Quantitative high-throughput screening tests each substance at several concentrations.

Test [2] can be described thus: qHTS assay to identify small molecule agonists of the hypoxia (HIF-1) signaling pathway - cell viability counter screen (AID 1224844; calls by dose curve; note: nearly all actives have a fitted effect of over 50% in size). The procedure, abridged:
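In this counter screen, HRE-bla ME-180 cell viability after 17 hrs of compound exposure at 37C was read by CellTiter-Glo luminescence, multiplexed with the beta-lactamase reporter measurement.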

Test [3] in a line: qHTS assay to identify small molecule agonists of H2AX (AID 1224845; active = well fitted activation curve with a large enough effect in the signal ratio in the repeat runs, not every such curve was filed as active; the % refers to the signal ratio; note: potency is the fitted concentration of half-maximal effect). The procedure, abridged: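 Wild-type CHO-K1 cells, plated overnight, exposed 3hr at 37C to 15 concentrations (0.76% DMSO final). Lysed, then HTRF anti-pH2AX (S139) cryptate and anti-H2AX-d2 antibodies, 24 hr room temperature; 665/620 nm emission read.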
A short description of test [4]: qHTS assay to identify small molecule agonists of the hypoxia (HIF-1) signaling pathway (AID 1224846; active = well fitted activation curve with a large enough effect in the signal ratio in the repeat runs, not every such curve was filed as active; the % refers to the signal ratio). A digest of the protocol: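 ME-180 HRE-bla reporter cells; compounds in DMSO, 17 h at 37C; read-out beta-lactamase via CCF4-AM FRET.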
Test [5] can be described thus: qHTS assay to identify small molecule agonists of H2AX - cell viability counter screen (AID 1224847; calls by dose curve; note: top concentration of the series differs between compounds; nearly all actives have a fitted effect of over 30% in size). The procedure, abridged:
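Counter-screen for viability: CellTiter-Glo ATP luminescence read after 3 h compound treatment (15-point titration, 0.76% DMSO final) of CHO-K1 cells at 37C, with 30 min room-temperature reagent incubation.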

The nature of test [6]: qHTS assay to identify small molecule antagonists of the estrogen related receptor (ERR) signaling pathway from Tox21 library (AID 1224848). Note: nearly all actives have a fitted effect of over 50% in size. Note: potency is the fitted concentration of half-maximal effect. The procedure, abridged: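 Quantitative high-throughput format: ERR reporter cells (2,000/well) pre-incubated 6 h, treated 18 h at 37 C with compounds in DMSO alongside positive and negative controls, then read by ONE-Glo luminescence.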

The nature of test [7]: qHTS assay to identify small molecule agonists of the estrogen related receptor (ERR) signaling pathway from Tox21 library (AID 1224849; calls by dose curve; note: nearly all actives have a fitted effect of over 15% in size). To be noted: ERR reporter cell line, ONE-Glo luciferase, 18 h; at 92.4 µM (top of the series) unless noted. A digest of the protocol: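 Luciferase activity in ERR pathway reporter cells served as the agonist readout; exposure lasted 18 h at 37 C, with ONE-Glo detection after 30 min at room temperature.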

Test [8] can be described thus: qHTS RealTime-Glo MT Cell Viability Assay in HepG2 cells - 24 hour (AID 1224867). Note: nearly all actives have a fitted effect of over 50% in size. The procedure, abridged: (§1)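 qHTS, HepG2, 600 cells/well, RealTime-Glo (NanoLuc + prosubstrate) added with cells; 5 h preincubation; DMSO compound addition; 37 C; luminescence at 0/8/16/24/32/40 h.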
Test [9] is described as follows: qHTS RealTime-Glo MT Cell Viability Assay in HEK293 cells - 32 hour (AID 1224868). Note: top concentration of the series differs between compounds; nearly all actives have a fitted effect of over 50% in size. The procedure, abridged: (§2)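 Assay medium contained NanoLuc luciferase plus cell-permeant prosubstrate, added with HEK293 cells at 600 cells/well. After 5 h at 37 C/5% CO2 compounds were added; plates stayed at 37 C for 40 h with serial luminescence reads.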
Test [10] is described as follows: A CellTox Green Cytotoxicity Assay to monitor cytotoxicity in HEK293 cells - 0 hour (AID 1224869). Note: nearly all actives have a fitted effect of over 50% in size. Note: potency is the fitted concentration of half-maximal effect. A digest of the protocol: (§3)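 Real-time, in one plate: 600 HEK293 cells/well with dead-cell DNA dye, pinned compound after 5 h, 37 C incubation over 40 h; viable cells give no appreciable fluorescence.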
A short description of test [11]: A CellTox Green Cytotoxicity Assay to monitor cytotoxicity in HEK293 cells - 40 hour (AID 1224871). Note: nearly all actives have a fitted effect of over 45% in size. Note: potency is the fitted concentration of half-maximal effect. A digest of the protocol:
as §3

Test [12] can be described thus: qHTS RealTime-Glo MT Cell Viability Assay in HEK293 cells - 16 hour (AID 1224872). The procedure, abridged:
as §2

The nature of test [13]: qHTS RealTime-Glo MT Cell Viability Assay in HepG2 cells - 8 hour (AID 1224873). Note: nearly all actives have a fitted effect of over 55% in size. A digest of the protocol:
(§4)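 HepG2 cells (600/well) mixed with RealTime-Glo MT reagent, settled 5 h at 37 C/5% CO2 before compound addition. Nonlytic NanoLuc luminescence from viable-cell prosubstrate reduction read repeatedly during 40 h treatment at 37 C.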

Test [14] in a line: qHTS RealTime-Glo MT Cell Viability Assay in HEK293 cells - 40 hour (AID 1224874). Note: nearly all actives have a fitted effect of over 50% in size. The settings on record: RealTime-Glo luminescence; max response: stronger effect = lower value. A digest of the protocol:
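Kinetic, non-lysing viability readout. Seed HEK293 (600/well) with reagent, incubate 5 h at 37 C/5% CO2, pin 23 nL compound in DMSO, incubate at 37 C, read luminescence at 0, 8, 16, 24, 32, 40 h.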

A short description of test [15]: A CellTox Green Cytotoxicity Assay to monitor cytotoxicity in HEK293 cells - 24 hour (AID 1224875). Note: nearly all actives have a fitted effect of over 45% in size. Note: potency is the fitted concentration of half-maximal effect. The procedure, abridged:
as §3

A short description of test [16]: A CellTox Green Cytotoxicity Assay to monitor cytotoxicity in HepG2 cells - 16 hour (AID 1224876). Note: nearly all actives have a fitted effect of over 45% in size. Note: potency is the fitted concentration of half-maximal effect. The procedure, abridged:
(§5)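 Cytotoxicity was tracked as dead-cell DNA fluorescence in HepG2 cells treated with test compounds at 37 C; each time-point value comes from one kinetic series spanning 0, 8, 16, 24, 32 and 40 h.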

Test [17] is described as follows: qHTS RealTime-Glo MT Cell Viability Assay in HepG2 cells - 32 hour (AID 1224877). Note: nearly all actives have a fitted effect of over 55% in size. A digest of the protocol: as §1
Test [18] is described as follows: A CellTox Green Cytotoxicity Assay to monitor cytotoxicity in HepG2 cells - 24 hour (AID 1224878). Note: nearly all actives have a fitted effect of over 45% in size. Note: potency is the fitted concentration of half-maximal effect. A digest of the protocol:
as §5

Test [19] can be described thus: A CellTox Green Cytotoxicity Assay to monitor cytotoxicity in HepG2 cells - 40 hour (AID 1224879). Note: nearly all actives have a fitted effect of over 40% in size. Note: potency is the fitted concentration of half-maximal effect. A digest of the protocol:
as §5

Test [20] in a line: qHTS RealTime-Glo MT Cell Viability Assay in HepG2 cells - 40 hour (AID 1224870). Note: nearly all actives have a fitted effect of over 50% in size. The procedure, abridged:
as §4
% is set by controls: 0 for no effect and ±100 for the full control effect.

Thyrotropin receptor (Homo sapiens), sequence (P16473 whole entry, looked up): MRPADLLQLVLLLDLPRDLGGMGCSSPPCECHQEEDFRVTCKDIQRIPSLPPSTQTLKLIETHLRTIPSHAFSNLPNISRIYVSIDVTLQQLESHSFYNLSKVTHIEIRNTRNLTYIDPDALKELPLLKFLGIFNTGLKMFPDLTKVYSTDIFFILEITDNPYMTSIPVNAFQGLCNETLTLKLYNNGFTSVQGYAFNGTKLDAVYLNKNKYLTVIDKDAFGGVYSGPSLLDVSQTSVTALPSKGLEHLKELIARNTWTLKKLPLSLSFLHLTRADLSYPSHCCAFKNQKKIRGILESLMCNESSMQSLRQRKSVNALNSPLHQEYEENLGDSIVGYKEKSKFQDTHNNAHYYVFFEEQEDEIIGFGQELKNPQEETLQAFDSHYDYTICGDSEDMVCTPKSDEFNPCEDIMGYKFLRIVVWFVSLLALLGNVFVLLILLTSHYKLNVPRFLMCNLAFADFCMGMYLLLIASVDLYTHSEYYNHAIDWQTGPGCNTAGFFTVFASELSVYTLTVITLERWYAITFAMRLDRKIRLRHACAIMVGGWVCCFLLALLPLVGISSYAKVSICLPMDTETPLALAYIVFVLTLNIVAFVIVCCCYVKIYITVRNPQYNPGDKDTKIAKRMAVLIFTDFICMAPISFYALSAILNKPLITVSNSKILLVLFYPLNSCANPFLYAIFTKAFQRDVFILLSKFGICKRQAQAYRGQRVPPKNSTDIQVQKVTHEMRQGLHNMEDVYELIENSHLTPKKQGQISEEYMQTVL

As to `C=C(C#N)CCC#N`, the Potency result in test [1], in [2], in test [3], in [5], in test [6] and in test [8] was “inactive” each time. Moreover, the Potency result in test [9], in [10], in test [11], in test [12], in test [13] and in test [15] was “inactive” in each case. Besides, the Potency result in test [16], in [17], in test [18] and in test [19] was “inactive” in each case. For the same molecule, the molecule was classed as inactive in test [4]. Further, the activity change, positive = activation in test [7] was 0.822%. Moreover, the max response in test [14] is 5.63%.
Take `COC(=O)C(C)N(C(=O)Cc1ccccc1)c1c(C)cccc1C` (centres undefined): the Potency in test [1] is 27.3 µM (active); in test [6] it was 30.6 µM (active). The Potency entry in [2], in test [3], in [5], in test [8], in test [10] and in test [20] was “inactive” each time. Further, the Potency entry in [11], in test [13], in test [15] and in test [17] was “inactive” throughout. In addition, the call in test [4] was inactive. For the same molecule, the activity change, positive = activation in test [7] was -38.3%.
Take `O=Cc1ccc2c(c1)OCO2`: the Potency entry in [1], in [2], in test [3], in [5], in test [8] and in test [9] was “inactive” each time. In addition, the Potency entry in test [10], in test [20], in test [11], in test [12], in [13] and in test [15] was “inactive” throughout. Moreover, the Potency result in [16], in [17], in [18] and in [19] was “inactive” each time. Further, the molecule was classed as inactive in test [4]. Moreover, the max response in test [14] was 0.0881%.
For `Clc1cccc(SC2CCNCC2)n1`, the Potency entry in test [1], in test [2], in test [3], in test [5], in test [6] and in test [8] was “inactive” each time. In addition, the Potency result in test [9], in [10], in test [20], in [11], in test [15] and in test [16] was “inactive” in each case. The Potency entry in test [17], in test [18] and in test [19] was “inactive” in each case. For the same molecule, the outcome in test [4] was inactive. Further, the activity change, positive = activation in test [7] was 0.887% [at 42.5 µM]. Also, the max response in test [14] was 1.39%.
In the case of `N#CCC#N`, the Potency result in test [1], in [2], in [5], in test [8], in test [9] and in [10] was “inactive” in each case. The Potency entry in test [20], in [11], in test [13], in test [15], in test [16] and in test [17] was “inactive” throughout. In addition, the Potency result in test [18] is “inactive”. Besides, the Potency in test [3] was 89.8 µM (active). Besides, in test [4], the molecule was called inactive. Also, the max response in test [14] was -1.97%.
In the case of `COc1nn(C(=O)NS(=O)(=O)c2ccccc2OC(F)(F)F)c(=O)n1C`, the Potency entry in test [1], in [2], in test [3], in [5], in test [6] and in test [8] was “inactive” in each case. Also, the Potency result in test [9], in test [12], in test [13] and in test [17] was “inactive” in each case. For the same molecule, the result in [4] was inactive. Moreover, the activity change, positive = activation in [7] was 1.4%. The Potency in [10] is 31.7 µM (active); in [11], 20 µM (active); in [15] it was 22.4 µM (active); in [16] it was 35.5 µM (active); in test [18] it was 39.9 µM (active); in test [19] it was 39.9 µM (active). Also, the max response in [14] is 12.6%.
Turning to `O=C(O)CC(Cl)C(=O)O` (centres undefined), the Potency entry in [1], in test [2], in test [3], in [5], in [6] and in test [8] was “inactive” in each case. For the same molecule, the Potency entry in [9], in test [10], in [20], in test [11], in [15] and in [17] was “inactive” in each case. For the same molecule, in [4], the molecule was classed as inactive. In addition, in [7], the activity change, positive = activation was 7%. For the same molecule, the max response in test [14] was 0.924%.
